A selection: hits, their analogues and other compounds. The true share with any hit is near 6%.
D1 PAM: human D1 dopamine receptor positive modulation | potentiation, % at 10 µM | P21728 | 0.036% of 360,000 active | HEK293 TREx D1 cells, calcium flux, dopamine EC20 potentiation; in the data active = potentiation above about 30%
D3 antag: blocks the human D3 dopamine receptor | P35462 | AID 652054 | D3R cells, DiscoveRx beta-arrestin luminescence, antagonist mode; hits give low values | 2.5% of 360,000 active | max response, negative = inhibition, %; in the data active = max response below about -50%; inconclusive = no clear call, values can overlap the other calls
Target sequence (P35462 whole entry, looked up): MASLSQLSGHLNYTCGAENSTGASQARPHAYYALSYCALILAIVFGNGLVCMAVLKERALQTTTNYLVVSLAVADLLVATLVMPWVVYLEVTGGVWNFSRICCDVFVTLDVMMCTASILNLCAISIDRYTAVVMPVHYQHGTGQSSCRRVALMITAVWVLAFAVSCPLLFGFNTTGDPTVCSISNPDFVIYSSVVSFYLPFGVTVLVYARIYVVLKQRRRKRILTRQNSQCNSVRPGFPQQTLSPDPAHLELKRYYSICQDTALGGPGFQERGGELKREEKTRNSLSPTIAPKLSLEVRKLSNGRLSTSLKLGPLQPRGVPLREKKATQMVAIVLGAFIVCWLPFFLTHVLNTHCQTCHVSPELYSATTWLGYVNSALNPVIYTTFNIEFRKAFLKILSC
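Cells plated overnight at 1500 cells/well, then exposed to library compounds with dopamine controls for 90 minutes at 37 degrees C. DiscoveRx reagent added for 30–60 minutes at room temperature; luminescence read, quantitative HTS format.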
D1 antagonist: blocks dopamine activation of the human D1 receptor; AID 504652; activity change, negative = inhibition, % at 10 µM; 3.2% of 360,000 active; HEK293 TREx D1 cells, calcium flux, dopamine EC80; hits give low values; in the data active = activity change below about -30%
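Calcium flux readout: force-coupled, inducible Hek293 Trex D1 line, cells induced overnight at 30 C with tetracycline, dye-loaded 30–90 min at RT. Antagonism scored against EC80 dopamine challenge given 180 s after compound.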
D1 ag: human D1 receptor agonism | P21728 | HEK293 T-REx D1 cells, calcium flux, agonist mode | activation, % at 2 µM | 1% of 360,000 active; in the data active = activation above about 30%
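Agonism was scored from calcium flux recorded over 180 s (1 read/s) after pintool compound addition, following a 10-cycle baseline. Cells were inducible force-coupled HEK293 TREx D1, plated overnight at 30 C and loaded with no-wash calcium dye.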
Chronic BCR inh: chronic active BCR signaling inhibition; Potency, µM (top dose mostly 46.1 µM), hits mostly inhibitors; 0.05% of 340,000 active; ABC-DLBCL IkBa-CBG/CBR reporter, luminescence ratio, 4 h; active = well fitted inhibition curve with a large enough effect in the signal ratio, with a control signal flat, not every such curve was filed as active; inconclusive = small, poorly fitted or top-dose-only effect, or effect the other way, or a change in a side signal; the % refers to the signal ratio
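Cell line TMD8 (human ABC DLBCL), stably expressing tet-inducible CBG68-IkBa fusion and CBR; IMDM/0.5% FBS; cpd up to 46 uM; dox induction, 4 h, 37C/5% CO2; dual luminescence; green/red ratio; MG132 control.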
DRD3 agonist: D3 dopamine receptor (human) agonism; 0.58% of 410,000 active; max activation, %; D3R DiscoveRx beta-arrestin cells, luminescence, 90 min; AID 652048; in the data active = max activation above about 30%
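Cells at 1500/well, incubated overnight, then treated with pinned compounds (dopamine as control) for 90 min at 37 degrees C. DiscoveRx reagent added for 30 - 60 minutes at room temperature; luminescence read.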
Of the large screens only hits and unclear results are named; the others gave an inactive call; ! = not confirmed by another sample.

CCOc1ccc(CCNC(=O)c2sc3nc4n(c(=O)c3c2C)CCCC4)cc1	none (no result: D3 antag, Chronic BCR inh)
Cc1ccccc1Cn1c(C)c(CNCCCc2ccccc2)c(C(=O)O)c1C	none (no result: D3 antag, Chronic BCR inh)
Cc1cc2c(c(=O)n1CCc1ccccc1)C(C(C)C)C(C#N)=C(N)O2 (stereo not given)	D1 antagonist -32
CC(=O)N1/C(=C/c2ccc(N(C)C)cc2)C(=O)c2ccccc21	D3 antag -51, Chronic BCR inh inconclusive
C=CCNC(=O)c1cc(C(=O)C(C)c2ncc(C(F)(F)F)cc2Cl)c[nH]1 (stereo not given)	D1 ag 36
CC1(C)C2CC[C@]1(C)C(=O)N(CCCCN1CCN(c3ccccn3)CC1)C2=O	DRD3 agonist 80
O=C(c1ccccc1)N1CCN(CC2CC=CCC2)CC1 (stereo not given)	D3 antag -60.2, Chronic BCR inh inconclusive
CC(C)(C)c1ccc(OCCCNC2CCCC2)cc1	D3 antag inconclusive, Chronic BCR inh inconclusive
Cc1occc1C(=O)N/N=C/C=C\c1ccccc1[N+](=O)[O-]	Chronic BCR inh inconclusive
O=C(CCN1CCN(c2ccccc2)CC1)N/N=C/c1ccccc1O	D3 antag -67, Chronic BCR inh inconclusive
Cc1noc(C)c1S(=O)(=O)Nc1ccc(C(=O)Nc2ccc(Br)cc2)cc1	none (no result: D3 antag, Chronic BCR inh)
Cc1cc(C(=O)NCc2ccccc2Cl)n(-c2ccccc2)n1	D1 antagonist -38
Cc1cc([N+](=O)[O-])ccc1NC(=S)NC(=O)Cc1ccccc1	D3 antag -61, Chronic BCR inh inconclusive
CC(C)C(=O)N1CCN(c2ccc(NC(=O)c3ccco3)cc2Cl)CC1	none (no result: D1 PAM)
COCCNc1nc(Oc2cccc(NC(C)=O)c2)c2sccc2n1	none (no result: D1 PAM, D1 antagonist, D1 ag, Chronic BCR inh)
CN1CCCCC1CCN1c2ccccc2Sc2ccc(S(C)=O)cc21 (stereo not given)	D3 antag -75, D1 antagonist -84, Chronic BCR inh inconclusive
Cc1ccc(C)c(CNC(=O)c2sc3ncnc(N(C)C4CCCCC4)c3c2C)c1	none (no result: D3 antag)
Cc1ccccc1CCNC(=O)C1CCN(S(=O)(=O)c2ccc3c(ccn3C)c2)CC1	none (no result: D3 antag, Chronic BCR inh)
CS(=O)(=O)Nc1cccc(C(=O)OCCCOc2ccc(F)cc2)c1	DRD3 agonist 74
CCc1ccc(N2CSC3=C(C#N)C(c4cccs4)CC(=O)N3C2)cc1 (stereo not given)	D3 antag -61
CC1Oc2cc3oc4c(O)c5c(cc4c(=O)c3c(O)c2C1(C)C)C=CC(C)(C)O5 (stereo not given)	DRD3 agonist 44 (no result: D1 PAM, D1 antagonist, D1 ag, Chronic BCR inh)
CCc1c(CN2CCN(c3ccc(F)cc3)CC2)csc1C	none (no result: D3 antag, Chronic BCR inh)
O=C(COc1ccccc1[N+](=O)[O-])OC1CCS(=O)(=O)C1 (stereo not given)	D1 antagonist -79
CC(C)(C)NC(=O)c1cccc(NC(=O)CSc2ccc(Cl)cc2)c1	D1 antagonist -59.2
Cc1ccc(-c2nc(N)c3c(-c4ccc(C)cc4)nn(C(C)(C)C)c3n2)cc1	D1 antagonist -46
Cc1cccc2nc(Cn3c(=O)n(-c4ccccc4)c(=O)c4c5c(sc43)CCC5)cc(=O)n12	none (no result: D3 antag, Chronic BCR inh)
O=C(/C=C/c1ccc2c(c1)OCO2)NCCSCc1cccc(Cl)c1	D3 antag inconclusive, D1 antagonist -31.5, Chronic BCR inh inconclusive
CC[C@H](C)[C@@H](C(=O)NCCCCCCCCCCC(=O)N1CCN(C(=O)OC(C)(C)C)CC1)n1cc(CCCCCNC(=O)OC(C)(C)C)nn1	D1 antagonist -31
C=CCNc1ncnc2c1ncn2[C@H]1CN(CCN2CCOCC2)C[C@@H](CO)O1	none (no result: D1 PAM, D1 antagonist, D1 ag, Chronic BCR inh)
CC(=O)N1C=Cc2c(c(C)c3c([nH]c4ccccc43)c2C)C1	D1 ag 58, Chronic BCR inh inconclusive (no result: D3 antag, DRD3 agonist)
CC(C)Sc1nc2c(c(=O)n1C)SC(C)C2 (stereo not given)	D1 antagonist -32
Cc1csc(Nc2cccc3ccccc23)n1	D1 antagonist -46
Cc1c(NC(=O)COC(=O)C2CC3C=CC2C3)c(=O)n(-c2ccccc2)n1C (stereo not given)	D3 antag -75.7
Cc1ccc2nc(SCc3nnc(-c4ccccc4)o3)[nH]c2c1	none
CCOc1ccc(C(=O)NCc2ccc3c(c2)CCN3C(=O)c2ccc(Cl)cc2)cc1	none (no result: D3 antag)
COc1ccc(CCNC(=O)CCCn2c(=O)c3cccn3c3ccc(F)cc32)cc1OC	none (no result: D3 antag, Chronic BCR inh)
S=c1nn[nH]c2ccccc12	DRD3 agonist 85 (no result: D1 PAM, D1 antagonist, D1 ag, Chronic BCR inh)
CCOC(=O)Cc1csc(NC(=O)c2cc(C)c(C)s2)n1	D1 antagonist -34.7, Chronic BCR inh inconclusive
O=C1C=C(c2n[nH]nc2-c2ccccc2)C[C@@H](c2ccc(F)cc2)C1	none (no result: D1 PAM, D1 antagonist, D1 ag, Chronic BCR inh)
Cc1ccc(S(=O)(=O)NCCSCc2ccccc2)cc1	D1 antagonist -30.0
O=C(C1=C[C@H](c2ccccc2)C[C@H](OCCCCO)O1)N1CCOCC1	D1 antagonist -40
O=[N+]([O-])c1ccc2c(c1)C(N1CCOCC1)/C(=C/COc1ccc(F)cc1)O2 (stereo not given)	Chronic BCR inh inconclusive
O=C(CNC(=O)c1ccc(Cl)cc1)OCc1cc(=O)n2ccsc2n1	none (no result: D3 antag, Chronic BCR inh)
CC1CCC(Nc2nc3c(-c4cccc(C(F)(F)F)c4)nnn3c3ccccc23)CC1 (stereo not given)	none (no result: D3 antag, Chronic BCR inh)
CC(C)NC(=O)N[C@H]1C=C[C@H](CC(=O)NCc2ccc(Oc3ccccc3)cc2)O[C@@H]1CO	none (no result: D1 PAM, D1 antagonist, D1 ag, Chronic BCR inh)
CC1CCCN(CCCNC(=O)c2cc(Sc3ccc(F)cc3)nc3ccccc23)C1 (stereo not given)	Chronic BCR inh inconclusive (no result: D3 antag)
CCOC(=O)C1=C[C@@H](C(C)(C)C)N(S(=O)(=O)c2ccc([N+](=O)[O-])cc2)[C@H]1c1ccccc1	none (no result: D1 PAM, D1 antagonist, D1 ag, Chronic BCR inh)
O=c1c2cnn(-c3ccccc3)c2ncn1Cc1cccnc1	none
O=C1CN(C(=O)CN2CCN(S(=O)(=O)c3ccccc3F)CC2)c2ccccc2N1	none (no result: D1 PAM, D1 antagonist, D1 ag, Chronic BCR inh)
c1ccc(Cc2nnc(SCc3nc(-c4cccs4)no3)n2-c2ccccc2)cc1	none (no result: D3 antag, Chronic BCR inh)
Cc1ccc(NC(=O)Cc2ccc(F)cc2)cc1	none
CCN(Cc1ccc2c(c1)OCO2)C(=O)CSc1nc(C)nc2sc(C)c(C)c12	DRD3 agonist 40.2
CCOC(=O)c1ccc(Nc2nnc(C(C)(C)C)c(=O)[nH]2)cc1	D1 antagonist -55.9, Chronic BCR inh inconclusive
COc1ccc(CCN(C)CCC(=O)Nc2cccc(C)c2)cc1OC	D1 antagonist -33, Chronic BCR inh inconclusive
CC(C)Cn1c(-c2ccc(Br)cc2)c[nH]c1=S	D1 ag 43
CCCCCCOC(=O)C(C#N)c1nc2ccccc2nc1N1CCOCC1 (stereo not given)	none
